# ELG1 genotox: qHTS screen for small molecules that induce genotoxicity in human embryonic kidney (HEK293T) cells expressing luciferase-tagged ELG1 | hit rate 1.3% among 330,000 | HEK293T ELG1-luciferase reporter, luminescence, 16 h | Potency, µM (doses to about 46 µM), without a hit: at the top dose activity change, positive = activation, most hits filed as activators | AID 504466, 2011; note: % of control where 0% means no effect; nearly all actives have a fitted effect of over 60% in size
#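 Screening used a luciferase reporter fused to human ELG1 in HEK293T cells. Luminescence was read on a CCD plate imager after 16 hr exposure and 30 min ONE-Glo incubation.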
# Rab9 prom act: qHTS Assay for Rab9 Promoter Activators | Huh7 Rab9 promoter-luciferase reporter, luminescence, 24 h | Potency, µM (titrated, usually from 9.22 µM), for inactives: at the top dose activation, negative = inhibition, usual class: activators | hit rate 2.8% among 320,000; note: % of control where 0% means no effect; nearly all actives have a fitted effect of over 60% in size
#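 Quantitative HTS format; Huh7 Rab9-luciferase reporter cells (1500/well) receive compound 2 h post-plating, incubate 24 h at 37 °C, then get luciferase reagent for 10 min before luminescence reading.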
# NPC1 promoter act: qHTS Assay for NPC1 Promoter Activators | hit rate 2.4% among 320,000 | Potency, µM (titrated, usually from 9.22 µM), for inactives: at the highest dose activation, usual class: activators | Huh7 NPC1 promoter luciferase reporter, 24 h; note: % of control where 0% means no effect; nearly all actives have a fitted effect of over 60% in size
#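 Readout is luciferase luminescence, reflecting NPC1 promoter activation in stably transfected Huh7 cells after 24 h compound exposure at 37 °C in reduced-serum medium with 10% FBS.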
# p53 reactivation: qHTS assay for re-activators of p53 using a Luc reporter; Potency, µM (series often up to 92.2 µM), without a hit: top-dose activity change, positive = activation, actives largely listed as activators; H1299 p53-A138V BP100-luciferase reporter, luminescence, 24 h; hit rate 0.063% among 320,000; AID 504706, 2011; note: % of control where 0% means no effect; nearly all actives have a fitted effect of over 45% in size
#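 p53-null H1299 cells stably carrying temperature-sensitive p53-A138V and a BP100-luciferase reporter were pinned with compounds (4-point, 1:5 series) and held 24 hrs at 37 deg C. Luminescence was read 10 min after detection reagent.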
# SMN2 splice up: qHTS Assay for Enhancers of SMN2 Splice Variant Expression; AID 1458, 2008; Potency, µM (top dose mostly 46.1 µM), without a hit: at the highest dose activity change, positive = activation, usual class: activators; HEK293 SMN2-luciferase splicing reporter, luminescence, 30-36 h; hit rate 2.8% among 210,000; note: % of control where 0% means no effect; nearly all actives have a fitted effect of over 55% in size
#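 HEK293 cells carry an SMN2 minigene-luciferase reporter in which exon 7 inclusion puts luciferase in frame. Cells were seeded at 2000 cells/well, attached for 10-12 hours, then exposed to compounds for 30-36 hours at 37C before ONE-Glo luminescence.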
# FLuc counter: qHTS profiling assay for firefly luciferase inhibitor/activator using purifed enzyme and Km concentrations of substrates (counterscreen for miR-21 project); AID 588342, 2011; hit rate 6.9% among 360,000; Potency, µM (highest dose often 57.5 µM), inactives show at the top dose activity change, negative = inhibition, most hits filed as inhibitors; purified FLuc, Km substrates, luminescence inhibition;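 note: plate controls were vehicle for no effect and reference inhibitor for full effect; nearly all actives have a fitted effect of over 55% in size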
# Target sequence (P08659 whole entry, looked up): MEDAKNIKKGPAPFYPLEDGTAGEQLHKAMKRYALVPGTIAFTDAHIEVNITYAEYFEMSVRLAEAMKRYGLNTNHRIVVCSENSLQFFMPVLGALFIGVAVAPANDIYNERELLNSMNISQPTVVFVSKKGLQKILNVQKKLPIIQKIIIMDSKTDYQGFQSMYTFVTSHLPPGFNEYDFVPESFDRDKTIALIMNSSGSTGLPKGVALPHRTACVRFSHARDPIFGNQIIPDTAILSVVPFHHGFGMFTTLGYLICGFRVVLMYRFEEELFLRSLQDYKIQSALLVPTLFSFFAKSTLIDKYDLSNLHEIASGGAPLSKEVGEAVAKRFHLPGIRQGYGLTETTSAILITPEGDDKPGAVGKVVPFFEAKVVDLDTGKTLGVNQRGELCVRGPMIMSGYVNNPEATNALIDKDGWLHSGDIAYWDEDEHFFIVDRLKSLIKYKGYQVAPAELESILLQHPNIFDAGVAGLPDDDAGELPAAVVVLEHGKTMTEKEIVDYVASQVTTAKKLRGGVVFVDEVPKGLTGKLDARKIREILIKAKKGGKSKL
#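 Biochemical qHTS of compounds, final roughly 60 µM downward over six points, against 10 nM purified firefly luciferase using Km concentrations of substrates (10 uM D-luciferin, 10 uM ATP) in Tris acetate pH 7.5 buffer; luminescence output.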
# Numbers without * were called inactive; ? = inconclusive; · = not tested or not shown. Only some compounds are listed: those with a hit (about 7.4% of all), similar ones and a draw of the others. Calls come from the whole dose curve; as a rule, active = well fitted curve in the direction sought with a large enough effect; inconclusive = small, poorly fitted or top-dose-only effect, or another doubt; inactive = no such curve, though single readings can be large; an effect the other way counts as inactive or inconclusive. Potency is the fitted concentration of half-maximal effect.
SMILES,ELG1 genotox,Rab9 prom act,NPC1 promoter act,p53 reactivation,SMN2 splice up,FLuc counter
COc1ccc(C(=O)Nc2cccc(N(C)S(C)(=O)=O)c2)cc1OC,16µM*,?,?,13%,13µM*,17µM*
CCOC(=O)c1c(C)nc(C)c(C(=O)OCC)c1-c1cccc(N)c1,-8%,-1%,-10%,-8%,22µM*,-2%
CCOc1ccccc1CNC(=O)c1ccc(NC(=O)N2CC(C)Sc3ccccc32)cc1 (centres undefined),·,·,·,·,-4%,-12%
COc1ccc(C(=O)O/N=C(\C)c2nccs2)cc1,1%,15%,-2%,8%,·,0.48µM*
Cc1cccc(C)c1NC(=O)c1cnn(-c2ccccc2)c1C,-5%,-3%,0%,-26%,·,-16%
COc1cc(C)ccc1OCc1cc(C(=O)N2CCCCCC2)no1,2%,22%,18%,19%,·,?
COc1ccc(-c2cc3cc(OC)c(OC)cc3c(C)n2)cc1C,0%,-1%,2%,-4%,·,17µM*
CNc1nc(N2CCc3ccccc32)ncc1F,?,2.2µM*,2.5µM*,?,?,5.4µM*
CN(c1cccc(NC(=O)CN2C(=O)c3ccccc3S2(=O)=O)c1)S(C)(=O)=O,1%,-1%,13%,2%,23%,27µM*
Cc1cc(C(=O)Nc2ccccc2C(=O)O)ccc1NC(=O)COc1cccc([N+](=O)[O-])c1,3%,-3%,-1%,1%,·,24µM*
CC1(c2cccc(Br)c2)NC(=O)N(CC(=O)Nc2ccc(S(N)(=O)=O)cc2)C1=O (centres undefined),4%,7%,-4%,4%,·,-1%
Cc1ccc(NC(=O)/C=C/c2ccccc2)c(Br)c1,·,·,·,·,8.9µM*,2.7µM*
COc1cccc(CNC(=O)CCc2c(C)c3cc4c(C)c(C)oc4cc3oc2=O)c1,·,·,·,·,1%,-11%
COc1cccc(-c2nc(CCl)cs2)c1,1%,6%,-5%,9%,-8%,27µM*
COc1ccc(-c2cn3c(n2)CCC3)cc1,?,1.6µM*,2.5µM*,?,13µM*,13µM*
Cc1ccc(-n2[nH]c(C)c(/C=C3/C=Nc4ccccc43)c2=O)cc1C,12%,-1%,16%,?,18µM*,-2%
O=C(/C=C/Nc1ccccc1)c1ccc(Oc2ncccn2)cc1,?,2.2µM*,1.4µM*,?,?,2.1µM*
CCCCCCCC(=O)OC[C@H](CO)OC(=O)CCCCCCC,·,·,·,·,-10%,·
Cc1ccccc1OCCOc1cccc(/C=N/NC(=O)Cc2nnc(N)s2)c1,-1%,0.45µM*,1.6µM*,?,5µM*,?
CCOC(=O)Cc1cc(=O)n2[nH]c(-c3ccc(C)cc3)cc2n1,?,18%,1%,14%,-2%,19µM*
CCOc1ccc2nc(NC(=O)CSc3cn[nH]n3)sc2c1,4.6µM*,4.5µM*,2.8µM*,?,·,2.7µM*
CC(C)(O)C#Cc1ccc([C@@H]2C[C@H]3CN(c4ccccc4)C(=O)[C@]34CCCN24)s1,-3%,-32%,-37%,3%,?,3%
O=C(O)c1ccc(N=NN2CCCCC2)cc1,?,1.3µM*,?,-5%,26%,11µM*
CNc1ccccc1C(=O)OCC(=O)c1ccccc1,17%,16%,9%,26%,?,7.6µM*
CC(=O)Nc1nc2c(ccc3ccccc32)s1,2%,4%,1%,·,·,-17%
SMILES,ELG1 genotox,Rab9 prom act,NPC1 promoter act,p53 reactivation,SMN2 splice up,FLuc counter
O=C(NCC1(c2ccccc2)CCCC1)C(=O)Nc1cccc(C(F)(F)F)c1,·,·,·,·,3%,0%
O=c1oc2ccccc2cc1-c1nc2c(s1)CCCC2,?,0.4µM*,?,113%,1µM*,0.15µM*
O=C(Nc1cccc(F)c1)c1ccco1,12%,25%,15%,7%,·,-16%
Cc1ccc(S(=O)(=O)Nc2ncnc3sc(C)c(C)c23)cc1,-6%,0%,-6%,1%,·,-3%
COc1ccc(OCC(O)COc2ccc(C(=O)O)cc2)cc1 (centres undefined),3%,-3%,3%,-5%,10%,15µM*
Cc1ccccc1CC(=O)Nc1ccc2c(C)cc(=O)oc2c1,3%,-1%,-2%,·,·,-1%
OCC#CCSc1nnc(-c2cccc3ccccc23)o1,5%,-1%,-3%,0%,·,?
COc1ccc(S(=O)(=O)N2CCC(C(=O)NCCc3c[nH]c4ccccc34)CC2)cc1,-3%,-5%,-2%,5%,·,-10%
Cn1c(Cl)c(C(=O)Nc2ccc(Cl)cc2)c2ccccc21,3%,16%,?,-4%,20%,6µM*
O=C(C[n+]1ccccc1)Nc1c(Cl)cc(Cl)cc1Cl,3%,?,6%,2%,·,?
O=C(N/N=C/c1ccc(-c2ccc(Cl)c(C(=O)O)c2)o1)c1cc2c(ccc3ccccc32)o1,5%,1%,13%,-3%,·,21µM*
CC[n+]1ccc(/C=C/c2ccc(N(C)C)cc2)c2ccccc21,-7%,-61%,-38%,-7%,·,24µM*
CC(=O)c1cccc(OCc2cc(C(=O)N(C)CCc3ccccn3)no2)c1,-3%,13%,4%,2%,·,1%
COc1ccc2c(c1)C(=O)[C@H](OC(=O)NCCOc1ccccc1)[C@@H](c1ccc(OC)c(Br)c1)O2,·,·,·,·,10%,·
CCN(CC(=O)Nc1ccc(OC)cc1)CC(=O)Nc1sc2c(c1C(=O)OC)CCCC2,-3%,0%,-3%,-5%,·,·
COc1ccc(CCNC(=S)NCc2cccs2)cc1OC,-4%,-2%,-1%,-4%,-7%,2%
Cc1ccc(N=Nc2c(=O)[nH]n3c(=O)cc(C)[nH]c23)cc1,?,7%,6%,17%,-37%,15µM*
Clc1cccc(N2CCN(c3c4c(nc5nncn35)CCC4)CC2)c1,·,·,·,·,-3%,-9%
CCOC(=O)c1cc2c(=O)n3ccccc3nc2n(CC2CCCO2)c1=NC(=O)c1ccccc1OCC (centres undefined),·,·,·,·,-7%,2%
Cc1ccc(C(=O)/C=C/c2ccc(F)cc2)o1,?,10%,3%,45µM*,4%,1.5µM*
NC(=O)CSc1nc2sc(-c3ccccc3)cc2c(=O)n1N,13%,24%,15%,9%,9%,?

# Screens deposited in PubChem by National Center for Advancing Translational Sciences (NCATS).
